# Changes are numbered by the printed parent chain.
# Experiments:
# Assay in all cases: yeast three-hybrid, YBZ-1, SC-Leu-His + 0.5 mM 3-AT, 4 days
# Settings in all cases: tags: N-Gal4 AD-HA kept; label: inside an RPR1-promoter hybrid RNA with tandem MS2 sites; ssRNA
# PUM1 PUF domain R4-LRC = PUM1 PUF domain R4-LRC (Homo sapiens, UniProt Q14671 828-1176, N971L;H972R;Q975C)
# In short: (§1)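 The interaction score is the log change in how often each variant appears, from input to selection. Frequencies came from PCR-amplified, Illumina-sequenced repeat regions of Pumilio-1 PUF domain libraries grown in strain YBZ-1 (LexA–MS2 coat fusion, HIS3 reporter) alongside matching RNA elements. Input plates were SC-Leu and selection plates were SC-Leu-His + 0.5 mM 3-AT, each for four days, and the log2 calculation used a pseudocount of 1 where a variant was absent.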
# PUM1 PUF domain R8-IYR = PUM1 PUF domain R8-IYR (Homo sapiens, UniProt Q14671 828-1176, N1122I;Q1126R)
# In short: as §1
# PUM1 PUF domain R5-RFC = PUM1 PUF domain R5-RFC (Homo sapiens, UniProt Q14671 828-1176, C1007R;R1008F;Q1011C)
# In short: as §1
# PUM1 PUF domain R6-RFV = biological target: T1, PUM1 PUF domain R6-RFV (Homo sapiens, UniProt Q14671 828-1176, N1043R;Y1044F;Q1047V)
# T1 sequence: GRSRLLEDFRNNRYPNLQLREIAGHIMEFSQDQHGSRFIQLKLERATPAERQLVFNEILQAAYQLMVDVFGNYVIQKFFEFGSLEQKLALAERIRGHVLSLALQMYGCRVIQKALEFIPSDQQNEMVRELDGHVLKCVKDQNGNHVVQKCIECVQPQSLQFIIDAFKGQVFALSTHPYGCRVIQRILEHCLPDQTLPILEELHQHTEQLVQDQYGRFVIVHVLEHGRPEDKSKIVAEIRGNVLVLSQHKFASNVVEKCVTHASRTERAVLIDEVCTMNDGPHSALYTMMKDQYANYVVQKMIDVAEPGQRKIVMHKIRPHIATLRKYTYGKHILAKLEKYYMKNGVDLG
# In short: as §1
# PUM1 PUF domain R3-CNE = PUM1 PUF domain R3-CNE (Homo sapiens, UniProt Q14671 828-1176, R936N;Q939E)
# In short: as §1
# PUM1 PUF domain R4-PFG = PUM1 PUF domain R4-PFG (Homo sapiens, UniProt Q14671 828-1176, N971P;H972F;Q975G)
# In short: as §1
# PUM1 PUF domain R8-PFR = PUM1 PUF domain R8-PFR (Homo sapiens, UniProt Q14671 828-1176, N1122P;Y1123F;Q1126R)
# In short: as §1
# PUM1 PUF domain R6-QYV = biological target: T2, PUM1 PUF domain R6-QYV (Homo sapiens, UniProt Q14671 828-1176, N1043Q;Q1047V)
# T2 sequence: T1 sequence with R216Q, F217Y
# In short: as §1
# PUM1 PUF domain R6-KYL = biological target: T3, PUM1 PUF domain R6-KYL (Homo sapiens, UniProt Q14671 828-1176, N1043K;Q1047L)
# T3 sequence: T1 sequence with R216K, F217Y, V220L
# In short: as §1
# PUM1 PUF domain R6-IWG = biological target: T4, PUM1 PUF domain R6-IWG (Homo sapiens, UniProt Q14671 828-1176, N1043I;Y1044W;Q1047G)
# T4 sequence: T1 sequence with R216I, F217W, V220G
# In short: as §1
# PUM1 PUF domain R1-KFL = PUM1 PUF domain R1-KFL (Homo sapiens, UniProt Q14671 828-1176, S863K;R864F;Q867L)
# In short: as §1
# PUM1 PUF domain R7-RSC = PUM1 PUF domain R7-RSC (Homo sapiens, UniProt Q14671 828-1176, S1079R;N1080S;E1083C)
# In short: as §1
# PUM1 PUF domain R7-GCR = PUM1 PUF domain R7-GCR (Homo sapiens, UniProt Q14671 828-1176, S1079G;N1080C;E1083R)
# In short: as §1
# PUM1 PUF domain R6-IFG = biological target: T5, PUM1 PUF domain R6-IFG (Homo sapiens, UniProt Q14671 828-1176, N1043I;Y1044F;Q1047G)
# T5 sequence: T1 sequence with R216I, V220G
# In short: as §1
# PUM1 PUF domain R4-EYR = PUM1 PUF domain R4-EYR (Homo sapiens, UniProt Q14671 828-1176, N971E;H972Y;Q975R)
# In short: as §1
# PUM1 PUF domain R7-CSR = PUM1 PUF domain R7-CSR (Homo sapiens, UniProt Q14671 828-1176, S1079C;N1080S;E1083R)
# In short: as §1
# PUM1 PUF domain R5-KRH = PUM1 PUF domain R5-KRH (Homo sapiens, UniProt Q14671 828-1176, C1007K;Q1011H)
# In short: as §1
# PUM1 PUF domain R5-KDK = PUM1 PUF domain R5-KDK (Homo sapiens, UniProt Q14671 828-1176, C1007K;R1008D;Q1011K)
# In short: as §1
# PUM1 PUF domain R3-TQE = PUM1 PUF domain R3-TQE (Homo sapiens, UniProt Q14671 828-1176, C935T;R936Q;Q939E)
# In short: as §1
# PUM1 PUF domain R5-SQK = PUM1 PUF domain R5-SQK (Homo sapiens, UniProt Q14671 828-1176, C1007S;R1008Q;Q1011K)
# In short: as §1
sequence,measurement,setting,value
GGCUAGAACUAGUGGAUCCCCCGGCGCCCGGCGGCUCGAGCCCGGGUAAGUGUAAAUAGUCUGCAUGCCGCCGGGCGCCAUGCCUGCAGGUCGACUCUAGAAAACAUG,binding signal,PUM1 PUF domain R4-LRC,4.01 log2 enrichment (interaction score)
same,binding signal,PUM1 PUF domain R8-IYR,4.7 log2 enrichment (interaction score)
same,binding signal,PUM1 PUF domain R5-RFC,3.35 log2 enrichment (interaction score)
same,binding signal,PUM1 PUF domain R6-RFV,3.56 log2 enrichment (interaction score)
same,binding signal,PUM1 PUF domain R3-CNE,2.27 log2 enrichment (interaction score)
same,binding signal,PUM1 PUF domain R4-PFG,6.55 log2 enrichment (interaction score)
same,binding signal,PUM1 PUF domain R8-PFR,3.82 log2 enrichment (interaction score)
same,binding signal,PUM1 PUF domain R6-QYV,3.63 log2 enrichment (interaction score)
same,binding signal,PUM1 PUF domain R6-KYL,5.29 log2 enrichment (interaction score)
same,binding signal,PUM1 PUF domain R6-IWG,3.59 log2 enrichment (interaction score)
GGCUAGAACUAGUGGAUCCCCCGGCGCCCGGCGGCUCGAGCCCGGGUAAGUGUAAAUCGUCUGCAUGCCGCCGGGCGCCAUGCCUGCAGGUCGACUCUAGAAAACAUG,binding signal,PUM1 PUF domain R1-KFL,4.43 log2 enrichment (interaction score)
GGCUAGAACUAGUGGAUCCCCCGGCGCCCGGCGGCUCGAGCCCGGGUAAGUCUAAAUAGUCUGCAUGCCGCCGGGCGCCAUGCCUGCAGGUCGACUCUAGAAAACAUG,binding signal,PUM1 PUF domain R7-RSC,2.75 log2 enrichment (interaction score)
same,binding signal,PUM1 PUF domain R7-GCR,5.49 log2 enrichment (interaction score)
GGCUAGAACUAGUGGAUCCCCCGGCGCCCGGCGGCUCGAGCCCGGGUAAGUGAAAAUAGUCUGCAUGCCGCCGGGCGCCAUGCCUGCAGGUCGACUCUAGAAAACAUG,binding signal,PUM1 PUF domain R6-IFG,4.32 log2 enrichment (interaction score)
same,binding signal,PUM1 PUF domain R6-IWG,1.15 log2 enrichment (interaction score)
GGCUAGAACUAGUGGAUCCCCCGGCGCCCGGCGGCUCGAGCCCGGGUAAGUGUACAUAGUCUGCAUGCCGCCGGGCGCCAUGCCUGCAGGUCGACUCUAGAAAACAUG,binding signal,PUM1 PUF domain R4-PFG,6.74 log2 enrichment (interaction score)
same,binding signal,PUM1 PUF domain R4-EYR,1.63 log2 enrichment (interaction score)
GGCUAGAACUAGUGGAUCCCCCGGCGCCCGGCGGCUCGAGCCCGGGUAAGUGUAUAUAGUCUGCAUGCCGCCGGGCGCCAUGCCUGCAGGUCGACUCUAGAAAACAUG,binding signal,PUM1 PUF domain R4-PFG,7.12 log2 enrichment (interaction score)
same,binding signal,PUM1 PUF domain R4-EYR,3.63 log2 enrichment (interaction score)
GGCUAGAACUAGUGGAUCCCCCGGCGCCCGGCGGCUCGAGCCCGGGUAAGUUUAAAUAGUCUGCAUGCCGCCGGGCGCCAUGCCUGCAGGUCGACUCUAGAAAACAUG,binding signal,PUM1 PUF domain R7-CSR,3.61 log2 enrichment (interaction score)
GGCUAGAACUAGUGGAUCCCCCGGCGCCCGGCGGCUCGAGCCCGGGUAAGCGUAAAUAGUCUGCAUGCCGCCGGGCGCCAUGCCUGCAGGUCGACUCUAGAAAACAUG,binding signal,PUM1 PUF domain R8-IYR,6.47 log2 enrichment (interaction score)
same,binding signal,PUM1 PUF domain R8-PFR,5.6 log2 enrichment (interaction score)
GGCUAGAACUAGUGGAUCCCCCGGCGCCCGGCGGCUCGAGCCCGGGUAAGUGUCAAUAGUCUGCAUGCCGCCGGGCGCCAUGCCUGCAGGUCGACUCUAGAAAACAUG,binding signal,PUM1 PUF domain R5-KRH,4.38 log2 enrichment (interaction score)
same,binding signal,PUM1 PUF domain R5-RFC,5.11 log2 enrichment (interaction score)
same,binding signal,PUM1 PUF domain R5-KDK,2.95 log2 enrichment (interaction score)
GGCUAGAACUAGUGGAUCCCCCGGCGCCCGGCGGCUCGAGCCCGGGUAAGUGUAAGUAGUCUGCAUGCCGCCGGGCGCCAUGCCUGCAGGUCGACUCUAGAAAACAUG,binding signal,PUM1 PUF domain R3-CNE,3.08 log2 enrichment (interaction score)
same,binding signal,PUM1 PUF domain R3-TQE,2.29 log2 enrichment (interaction score)
GGCUAGAACUAGUGGAUCCCCCGGCGCCCGGCGGCUCGAGCCCGGGUAAGUGUUAAUAGUCUGCAUGCCGCCGGGCGCCAUGCCUGCAGGUCGACUCUAGAAAACAUG,binding signal,PUM1 PUF domain R5-SQK,2.21 log2 enrichment (interaction score)
GGCUAGAACUAGUGGAUCCCCCGGCGCCCGGCGGCUCGAGCCCGGGUAAGUGUAAAUUGUCUGCAUGCCGCCGGGCGCCAUGCCUGCAGGUCGACUCUAGAAAACAUG,binding signal,PUM1 PUF domain R1-KFL,2.99 log2 enrichment (interaction score)

# Source: PMC8384837, “Expanding the binding specificity for RNA recognition by a PUF domain”
